Screening data (PubChem)
Rows were chosen to be rich in hits. Some 12% of all compounds tested hit in one or more screens of this group.
Arbovirus inh = arbovirus infection inhibition. arbovirus infection cell-based antiviral screen. inhibition, % at 10 µM. hit rate 0.37% among 200,000. AID 1251; in the data active = inhibition above about 30%
WT yeast gro inh = growth inhibition of WT yeast, mitochondrial fusion screen | mitochondrial fusion phenotypic screen, WT strain | inhibition, % at 10 µM | hit rate 2.1% among 190,000; in the data active = inhibition above about 58%; tested in S. cerevisiae
L major viab = Leishmania major promastigote growth inhibition; Leishmania major promastigotes, resazurin fluorescence viability; inhibition, % at 10 µM; hit rate 9% among 200,000; in the data active = inhibition above about 50%;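 note: promastigotes grown with compound for 44 hours at 28 °C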
CHOP inh = CHOP inhibition in unfolded protein response; CHO-K1 CHOP-promoter luciferase, tunicamycin-induced, 15-18 h; AID 2732; hit rate 3.8% among 220,000; inhibition, % at 10 µM;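 active = compounds that reduced the stress-induced luciferase reporter signal by more than about 70% of percent inhibition, limit read from the data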;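 note: 0% = tunicamycin plus vehicle and 100% = wells without tunicamycin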
* marks the source's active call; other numbers are inactive results; / = no result shown.

SMILES	Arbovirus inh	WT yeast gro inh	L major viab	CHOP inh
O=c1c2ccccc2nc(SCc2nc(-c3ccccc3)no2)n1-c1ccc(F)cc1	8.8	17.1	87.2*	14.4
CCOc1ccc(C(c2c(NC(=O)c3ccccc3)sc(C)c2C)N2CCN(CCO)CC2)cc1 (centres undefined)	-31.7	67.7*	44.6	83.4*
CCOc1ccc(Nc2nc(N)nc(CN3CCN(c4ccccc4F)CC3)n2)cc1	1.3	20.9	52.0*	48.2
COc1ccc2cc(CN(Cc3ccco3)Cc3nnnn3C3CCCCC3)c(=O)[nH]c2c1	-32.5	35.9	95.8*	22.1
COc1ccc(NC(=S)N(CCCN2CCC(C)CC2)Cc2cccs2)cc1Cl	3.6	15.6	99.2*	0.9
CN(C)CCCn1c(NC(=O)C2CCCCC2)nc2ccccc21	-2.1	-0.8	-3.1	-4.0
CS(=O)(=O)c1ccc(C(=O)OCc2nnc(-c3ccccc3)o2)cc1[N+](=O)[O-]	-2.4	15.3	0.8	88.0*
N#CCCn1cc(C(=O)O)c(-c2cccs2)n1	-3.3	6.4	-1.8	-5.4
CCCCNC(=O)c1c(CSc2ccccc2)noc1C(=O)NCc1ccccc1	/	/	/	45.4
CC(NCC(=O)Nc1cc(S(=O)(=O)N2CCCCCC2)ccc1Cl)c1ccccc1 (centres undefined)	1.7	10.6	16.7	18.7
COc1ccc(Nc2nc(NCc3ccco3)nc(N/N=C/c3ccc(O)cc3)n2)cc1	-1.8	3.0	8.7	28.7
Cc1ccccc1OCc1nc2ccccc2c(=O)n1/N=C/c1cn[nH]c1-c1ccccc1	-33.1	56.9	100.3*	85.3*
COc1ccc(N(C(=O)c2ccccc2)S(=O)(=O)c2cccs2)cc1	-3.6	24.6	5.7	9.3
Cc1cccc(NC(=O)N(Cc2nc3ccccc3c(=O)[nH]2)C2CCCC2)c1	3.9	78.2*	11.7	15.5
Cc1[nH]nc(N=CC2=C(O)CC(C)(C)CC2=O)c1-c1ccc(Cl)cc1	-7.7	-8.9	4.0	92.4*
COc1ccc2cc3cc(C(=O)NC(C)C)oc3nc2c1	-5.2	-2.2	88.5*	-24.6
Cc1[nH]n(-c2ccccc2)c(=O)c1/C=N/N1C(=O)c2ccc3c4c(ccc(c24)C1=O)CC3	-16.2	27.5	-2.7	7.5
Cc1ccc(N=C(N)N=C(N)N)cc1	/	/	/	-18.0
O=C(OCC(=O)N1CCN(C(=O)c2ccco2)CC1)c1cn(-c2ccccc2)nc1-c1ccccc1	-4.4	80.2*	2.7	4.2
O=C(CCCn1cnc([N+](=O)[O-])n1)Nc1ccc(Cl)c(Cl)c1	3.0	-9.3	96.8*	-9.4
CSCCC(NS(=O)(=O)c1ccc2ccccc2c1)C(=O)OCC(=O)c1ccc(C(C)C)cc1 (centres undefined)	7.9	29.5	86.6*	37.8
COc1ccccc1N(/N=C1\Sc2ccccc2C1=O)C(C)=O	/	/	/	22.6
CCOC(=O)C1(CC2CC2)CCN(Cc2ccc(C(=O)OC)cc2)CC1	-2.9	6.6	92.2*	19.2
CCn1cc(C2=NOC(C(=O)Nc3ccc4c(c3)OCO4)C2)c(C)n1 (centres undefined)	-0.4	24.8	56.7*	-1.7
O=C(NCCN1CCOCC1)c1cc(Sc2ccccc2Cl)nc2ccccc12	-1.0	-19.2	2.5	2.9
SMILES	Arbovirus inh	WT yeast gro inh	L major viab	CHOP inh
Cc1ccc(S(=O)(=O)N2CCN(Cc3ccccn3)CC2)cc1	4.6	1.4	-6.0	-8.5
CCCOC(=O)C1=C(C)OC23OC(N)=C(C#N)C12C(=O)c1ccccc13 (centres undefined)	-19.1	-10.1	1.1	-10.1
COc1ccc(S(=O)(=O)Cc2ccc(C(=O)N3CCN(Cc4ccccc4)CC3)o2)cc1	1.4	8.7	98.8*	24.3
O=[N+]([O-])/C=C/c1cn(Cc2ccc(F)cc2)c2ccccc12	-48.2	/	98.8*	93.2*
O=C(COC(=O)c1ccc([N+](=O)[O-])s1)Nc1ncc(C(F)(F)F)cc1Cl	0.7	81.6*	-5.9	12.9
Cc1ccccc1N1C(=O)C(Cl)=C(N2CCCCCC2)C1=O	19.7	38.6	-0.9	80.5*
O=C(COC(=O)C12CC3CC(CC(C3)C1)C2)Nc1ccc(OC(F)F)cc1	-6.2	28.3	4.7	94.3*
CCCCN1C(=O)N(c2nnc(C(C)(C)C)s2)C(O)C1c1ccc(C)cc1 (centres undefined)	/	/	/	2.0
C=C1CCN([C@@H](C)C(=O)NCc2ccc(Cl)cc2)S(=O)(=O)c2ccccc21	/	/	/	2.1
Cc1ccc(NC(=O)c2ccc(NCCCN3CCOCC3)c([N+](=O)[O-])c2)cc1Cl	-30.9	28.1	99.3*	20.5
Cc1sc(NC(=O)c2ccco2)c(C(c2ccccc2)N2CCC(C)CC2)c1C (centres undefined)	-16.8	49.0	37.3	46.8
CN(CCc1ccccn1)S(=O)(=O)c1ccc(F)cc1	-0.6	7.4	-2.4	8.6
COc1ccccc1CNC(=S)NCCc1ccccc1	19.2	68.9*	-0.6	9.9
Cc1ccc(O)c(C(=O)c2cnc3c(c2)c(C)nn3-c2ccccc2)c1	1.2	22.6	76.8*	47.1
Oc1ccc2ccc3[nH]cnc3c2c1	/	/	/	23.7
CCSc1ncnc2c1sc1nc3c(cc12)COC(C)(C)C3	-12.1	9.8	1.1	36.4
CC(C)NC(=O)c1ccc(C(C)C)cc1	/	/	/	11.4
O=C(/C=C/c1cccs1)Nc1ccc(N2CCOCC2)c(S(=O)(=O)Nc2ccccc2Cl)c1	-11.0	-9.5	98.7*	25.2
CC1Cc2ccccc2N1C(=O)c1cc2sccc2n1Cc1ccc(F)cc1 (centres undefined)	13.8	24.1	23.7	-7.6
Cc1ccc(C)c(OCCn2cc(/C=C(/C#N)C(=O)NCC3CCCO3)c3ccccc32)c1 (centres undefined)	-20.4	22.6	97.9*	18.7
CCn1c(Cn2nnc(-c3ccccc3)n2)nnc1SCc1ccc(Cl)c(Cl)c1	-31.7	78.8*	-0.5	80.7*
O=C(Nc1ccc(F)c(F)c1)c1cnc(-c2ccccc2)nc1-c1ccccc1	8.9	-3.1	3.7	93.6*
CC(O)[C@H]1CNC(=O)C(=O)N1CC(C)(C)C (some centres undefined)	/	/	/	16.2
COc1ccc(-c2nn(-c3ccccc3)cc2CO)cc1	3.6	-5.0	17.3	-16.3
Cc1ccc(NC(=S)NC2CCCC2)cc1C	8.4	56.2	24.5	-13.8
SMILES	Arbovirus inh	WT yeast gro inh	L major viab	CHOP inh
Cc1ccc(NC(=O)C(C)N=C2NS(=O)(=O)c3ccccc32)cc1F (centres undefined)	/	/	/	-48.5
Cc1nc(C(F)(F)F)c(C(=O)N/N=C(\N)c2cccnc2)s1	2.7	-5.7	-3.3	-12.3
CCN1C(=O)/C(=C\c2ccncc2)SC1=S	/	/	/	13.5
C/C(N)=C(/C#N)C(=O)COC(=O)c1ccc(NC(N)=O)cc1	/	/	/	-11.8
CN1CCN(C(=O)CCN2C(=O)/C(=C/c3ccccc3Cl)SC2=S)CC1	-2.8	-1.7	100.1*	-5.1
COc1ccc(C(=O)n2c(-c3ccco3)nc3ccccc32)cc1	-20.6	22.1	12.4	/
COC(=O)CC1C(=O)NCCN1C(=S)Nc1ccc(F)cc1 (centres undefined)	/	/	/	7.9
